Several values for one entry are separate records, joined by “and”; a condition that tells them apart may be missing. Equal entries are not always repeated. The whole screen tested about 2,000 compounds, of which about 25 (1%) were called active.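 How the source made its calls: active means log2 luciferase ratio at or below -0.5849, meaning signal at two thirds of solvent-only control or lower; inactive means the rest.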 The sample as a whole holds a higher share of actives than the screen did.

The nature of the experiment: eIF4E expression suppression, luciferase knock-in reporter – cell-based, HT1080, primary screen (AID 1224817).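 Further: luciferase reports endogenous eIF4E expression since it is co-expressed from the native EIF4E locus.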 The following applies: HT1080 EIF4E-luc2 knock-in reporter, 16 h, at 2.5 µM, stronger effect = lower value.
Regarding `COC1C(O)C(C)OC(OC2C(Oc3cccc4c(O)c5c(=O)oc6ccc(C)c7c(=O)oc(c34)c5c67)OC(C)C(O)C2O)C1O` (stereo not given), the log2 luciferase activity ratio is -0.702 (active) and -0.391 (inactive).
For `CC1=C2C(=O)[C@H]3[C@@H](CC=C4C[C@@H](O)CC[C@@]43C)[C@@H]2CC[C@]12O[C@@H]1C[C@H](C)CN[C@H]1[C@H]2C`, the log2 luciferase activity ratio is 0.0474 (inactive).
In the case of `CC(=O)c1c(O)c(C)c(O)c(Cc2c(O)c3c(c(C(=O)/C=C/c4ccccc4)c2O)OC(C)(C)C=C3)c1O` it was -1.16 (active); in that of `O=C(c1ccccc1)C1C(c2ccccc2[N+](=O)[O-])N1C1CCCCC1` (stereo not given), -0.136 (inactive); in that of `O=C(Nc1ccc([As](=O)(O)O)cc1)Nc1cccc(Cl)c1Cl`, 0.175 (inactive).
In the case of `COC(=O)C1=COC(C)C2CN3CCC4(C(=O)Nc5ccccc54)C3CC12` (stereo not given) it was 0.122 (inactive); in that of `Cc1c2ccncc2c(C)c2c1[nH]c1ccccc12`, -1.19 (active); in that of `CC[C@](O)(C(=O)O)c1cc2n(c(=O)c1CO)Cc1cc3ccccc3nc1-2`, -0.308 (inactive).
With `NC(CSC1c2ccccc2-c2ccccc21)C(=O)O` (stereo not given), the log2 luciferase activity ratio was -0.0184 (inactive).
In the case of `COc1cc(CCN)c(OC)c(OC)c1` it was -0.289 (inactive); in that of `c1ccc(CCN2CCCCCC2)nc1`, 0.334 (inactive); in that of `CC1CCC2(O)C3(C)CC4(O)OC2(C1O)C1(O)C3(O)C(OC(=O)c2ccc[nH]2)C(O)(C(C)C)C41C` (stereo not given), -0.662 (active) and 0.224 (inactive).
The same measure for `CC(Cc1ccc(Cl)cc1Cl)NO` (stereo not given): 0.563 (inactive).
Regarding `COc1cc2c(cc1OC)C13CCN4C=C5CCOC6CC(=O)N2C1C6C5CC43` (stereo not given), the log2 luciferase activity ratio is 0.124 (inactive) and 0.181 (inactive).
`CC(=O)O[C@@H]1[C@@H](O)C2=C3[C@]4(C)[C@@H]1C(C)(C)C(=O)C[C@@H]4[C@]3(O)[C@H](OC(C)=O)[C@@]1(C[C@@H]1C)C2=O`: the log2 luciferase activity ratio was -0.11 (inactive).
For the compound `Oc1c(Cl)c(Cl)c(Cl)c(Cl)c1Cl`, the log2 luciferase activity ratio was 0.387 (inactive).
In the case of `CCCCCC(O)C1C(=O)OC(C)C(O)/C=C/C=C/C=C/C=C/C=C(\C)C(O)C(O)C(O)CC(O)CC(O)CC(O)CC(O)CC1O` (stereo not given) it was -0.286 (inactive); in that of `CC(=N\O)/C(C)=N/O.CC(=N\O)/C(C)=N/O.CC(=N\O)/C(C)=N/O.CC(=N\O)/C(C)=N/O.[Cu].[Cu]`, 0.204 (inactive); in that of `C[C@]12CC[C@H]3[C@@H](CCC4=CC(=O)CC[C@@H]43)[C@@H]1CC[C@@H]2OC1(O)C(=O)c2ccccc2C1=O`, -0.175 (inactive).
For `CC1=CC23C(COC(=O)C24CO4)C(C(=O)O)=CC3C1C` (stereo not given), the log2 luciferase activity ratio is -0.125 (inactive).

Source of the values: PubChem BioAssay AID1224817 (Yan Lab, Georgia Cancer Center, Augusta University, 2016).
